# High-throughput results as filed in PubChem.
# The list is not random: actives were taken first. Their share in the collection is about 19%.
# Pf growth 48h: inhibits P. falciparum growth in the first generation, 48 h | P. falciparum luciferase growth in erythrocytes, 48 h | Potency, µM (titrated, usually from 28.7 µM), inactives show top-dose activity change, negative = inhibition, actives largely listed as inhibitors | 5.9% of 310,000 active | AID 504832; also: potency is read from the fitted curve at half-maximal effect; % is scaled to controls: 0 for no effect and ±100 for the full control effect
#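 Cell-based growth assay: transgenic P. falciparum expressing firefly luciferase, cultured in red cells within RPMI 1640 containing 0.5% w/v Albumax, 24 mM bicarbonate and gentamycin. A drop in luciferase activity indicates inhibition.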
# SARS PLpro yeast: SARS-CoV PLP inhibition in yeast. Potency, µM (series often up to 32.9 µM), for inactives: at the highest dose activity, positive = growth rescue, actives largely listed as activators. S. cerevisiae expressing SARS-CoV PLpro, growth rescue. 0.19% of 330,000 active; calls by dose curve; also: potency is read from the fitted curve at half-maximal effect; 0% is about no effect; nearly all actives have a fitted effect of over 55% in size
# Shiga inhibitor: blocks Shiga toxin action in Vero cells | Vero cells, Shiga toxin protein synthesis inhibition reporter | inhibition, % at 38.7 µM | 9.2% of 290,000 active | AID 2315; in the data active = inhibition mostly above about 28%, no sharp cut-off; inactive = mostly below about 43%; also: 0% is about no effect
# AMA1-RON2 inh: inhibitors of Plasmodium falciparum AMA1-RON2 interaction; AlphaScreen AMA1-biotinylated RON2 peptide binding; Potency, µM (doses to about 58.2 µM), inactives show top-dose activity change, negative = inhibition, hits mostly inhibitors; 0.2% of 360,000 active; AID 720542;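 also: potency is read from the fitted curve at half-maximal effect; 0% = vehicle wells and -100% = peptide control; nearly all actives have a fitted effect of over 45% in size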
#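 AMA1 (3D7) with his tag at 25 nM final met compounds first, then biotinylated RON2 peptide at 25 nM; detection used donor plus acceptor beads, 10 µg/mL apiece, read by AlphaScreen after 30 min at room temperature.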
# CHX counter: affects cycloheximide protein synthesis inhibition readout, counter-screen. cell reporter, cycloheximide protein synthesis inhibition counterscreen. max response, %. 12% of 300,000 active. AID 2314; in the data active = max response mostly above about 13%, no sharp cut-off; inactive = mostly below about 14%; also: read at 38.3 µM for the half of the compounds with a filed dose; 0% is about no effect
# Pf growth 96h: P. falciparum growth inhibition at 96 hour, primary screen for plastid delayed-death inhibitors. P. falciparum luciferase reporter growth, 96 h. Potency, µM (series often up to 28.7 µM), for the others: at the top dose activity change, negative = inhibition, usual class: inhibitors. 6.9% of 320,000 active. AID 504834; also: potency is read from the fitted curve at half-maximal effect; % is scaled to controls: 0 for no effect and ±100 for the full control effect
#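 Readout is luminescence from an integrated firefly luciferase in P. falciparum. Red cells, 2% hematocrit and 0.05% parasitemia final, were cultured with compound through two parasite generations (96 hours) at 37 C, 5% CO2.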
# An asterisk follows results filed as active; u = inconclusive; x = no result shown; ! = not confirmed by another sample; [ ] = remark or other dose. Unless noted, calls follow the shape of the dose curve; as a rule, active = well fitted curve in the direction sought with a large enough effect; inconclusive = small, poorly fitted or top-dose-only effect, or another doubt; inactive = no such curve, though single readings can be large; an effect the other way counts as inactive or inconclusive.
SMILES,Pf growth 48h,SARS PLpro yeast,Shiga inhibitor,AMA1-RON2 inh,CHX counter,Pf growth 96h
Cc1ccc(OCn2c(=O)sc3ccccc32)cc1,48%,-13%,65*,39%,47*,x
COc1ccc(CCNC(=O)COC(=O)/C=C/c2cccs2)cc1,-12%,-4%,-8,-9%,-3,35%
CCOc1ccccc1CNC(=O)C1CCCN(c2nc3ccccc3o2)C1 (stereo unspecified),12%,-2%,-6,x,1,3.7µM*
CCOC(=O)C(=C1Nc2ccccc2N1)n1c(-c2cccnc2)nc2ccccc21,x,x,x,71%,x,x
CSc1ncccc1C(=O)Nc1cc(Cl)ccc1N1CCOCC1,x,x,x,-8%[11.6 µM],x,x
O=C(C1=C[C@H](c2ccc3c(c2)OCO3)C[C@H](OCCCCO)O1)N1CCN(Cc2ccc3c(c2)OCO3)CC1,u,0%,-14,-4%,6,u
CCCn1c2c(c(=N)c3c1CCC3)CCC2,0.37µM*,-1%,4,22%,0,u
CC(=O)C1=C(c2ccc(Br)cc2)C(=O)c2ccccc2C1=O,u,-97%,27,16µM*,17,u
Cc1ccc(NC(=O)/C(C#N)=C/c2cc(C)n(-c3ccc(N4CCOCC4)c([N+](=O)[O-])c3)c2C)c(C)c1,u,-2%,-11,0%,-2,12µM*
Fc1ccc(-c2csc(Nc3ccccn3)n2)cc1,241%,-4%,92*,-1%,48*,2%
O=C(Nc1ccncc1)Nc1ccncc1,u,0%,-5,6%,8,31%
COc1ccc(C(O)c2nc(-c3cnn(C)c3)cs2)cc1 (stereo unspecified),x,x,x,10%,x,x
N/C(Cc1ccc(Cl)cc1Cl)=N\OC(=O)Cc1ccc(Cl)cc1,1%,-82%,14,327%,-2,-5%
COc1ccc2ncc(S(=O)(=O)c3ccccc3)c(N3CCN(c4ccccc4)CC3)c2c1,7.4µM*,-3%,1,-29%,-2,13µM*
Cc1nc(CN2CCCCC2)cc(=O)[nH]1,-17%,7%,2,63%,12,26%
Cc1ccccc1NC(=S)NNC(=O)c1csc2c1CCC(C)C2 (stereo unspecified),235%,-5%,78*,13%,35*,x
CC1CN(Cc2ccccc2)C(C)CC1O (stereo unspecified),10%,0%,16,-4%,1,1%
Nc1sc(-c2ccccc2)cc1C(=O)NCCN1CCOCC1,x,x,x,-6%,x,x
O=C(NCC(c1ccco1)N1CCN(c2ccccc2F)CC1)OCc1ccccc1 (stereo unspecified),u,-27%,28,-1%,21*,u
O=C(N/N=C\c1c(O)ccc2ccccc12)c1ccc(S(=O)(=O)N2CCCCC2)cc1,1.5µM*,4µM*,-16,18%,-2,85%
Cc1ccccc1NC(=O)COC(=O)/C=C/c1cccc(C(F)(F)F)c1,9%,20%,5,-7%,-3,-7%
Cc1ccc(-c2noc(CNS(=O)(=O)c3ccccc3)n2)cc1,31%,-2%,39*,0%,43*,187%
O=C(CCC(=O)Nc1ccccc1Cl)NNC(=S)Nc1ccccc1C(F)(F)F,18%,-6%,-11,26%,-2,2.1µM*
Cc1ccc(NC(=O)CN2C(=O)NC(C)(c3ccc4c(c3)OCO4)C2=O)cc1 (stereo unspecified),x,1%,x,1%,x,x
COc1ccc(OCC(O)CN(CC(O)COc2ccc(OC)cc2)c2cccc(O)c2)cc1 (stereo unspecified),u,6%,18,-5%,19*,u
SMILES,Pf growth 48h,SARS PLpro yeast,Shiga inhibitor,AMA1-RON2 inh,CHX counter,Pf growth 96h
CCOC(=O)N1CCN(C(=O)COc2cc(=O)n(CC)c3ccccc23)CC1,-12%,3%,-29,8%,-3,36%
Cc1ccc(NC(=O)C2CCN(C(=O)c3ccco3)CC2)cc1C,17%,1%,3,-3%,-2,u
C=CCN1C(=O)CSc2ccc(C(=O)NCCC3=CCCCC3)cc21,x,-11%,-5,7%,5,2%
CC(=O)c1cccc(NC(=O)c2cccc3ccccc23)c1,37%,-3%,-4,-3%,8,34%
COc1cccc(OC)c1OCC(O)CN1CCN(c2ccccc2F)CC1 (stereo unspecified),-12%,1%,-4,9%,-3,4.7µM*
Nc1cccc(NC(=O)c2cccs2)c1,17%,-1%,20,-15%,15*,25%
ClC1(CNc2ccccc2)CCN(Cc2ccccc2)CC1,x,x,x,-24%,x,x
CC(C)(C)c1ccc(NC(=O)CCNC(=O)c2ccco2)cc1,25%,-4%,33,-4%,19*,13%
Cc1nn(C)cc1S(=O)(=O)Nc1ccc(F)c(F)c1,-26%,6%,-18,8%,-2,-14%
Cc1sccc1/C=N/NC(=O)c1cccc2ccccc12,24%,16%,-29,7%,9,-2%
COCCn1c(SCC(=O)Nc2ccc(N3CCOCC3)cc2)nc2ccccc21,-4%,13%,-13,-16%,-6,u
c1coc(-c2nc(-c3ccncc3)no2)c1,137%,-5%,71*,6%,49*,u
CCCn1nnc(NC(=S)NC(=O)c2cccs2)n1,40%,-6%,3,59%,8,-79%
Cc1ncc(CN2CCC(C(=O)Nc3ccc(-n4cccn4)cc3)CC2)s1,1µM*,16%,-8,6%,1,9%
Cc1cccc(OC(C)C(=O)NC2CCS(=O)(=O)C2)c1C (stereo unspecified),11%,1%,-10,16%,-2,u
COc1ccc(/C=N/NC(=O)c2ccn[nH]2)cc1COc1ccc(Cl)cc1,u,-11%,115,108%,31*,-11%
CN(C)C(=O)Nc1ccccc1,20%,0%,88*!,-3%,41*!,-26%
O=C(N/N=C/c1cc2c(cc1[N+](=O)[O-])OCO2)c1ccc2c(c1)OCO2,18%,0%,13,17%,2,-29%
COC(=O)c1cc2ccsc2n1Cc1ccccc1F,22%,-54%,4,32%,10,12µM*
CC1=NN(c2nc(-c3ccc(Cl)cc3)cs2)C(=O)C1,3%,-7%,-18,54%,15*,115%
